This note sets out measurements from PubChem BioAssay (Tox21).

Several values for one entry are separate records, joined by “and”; a condition that tells them apart may be missing. Identical values can stand only once. Unmarked numbers belong to inactive results. Records with an inconclusive call do not appear. Activity calls are given as the source filed them. Unless noted, calls follow the shape of the dose curve; as a rule, active = well fitted curve in the direction sought with a large enough effect in the repeat runs; inconclusive = weak or mixed curves; inactive = no such curve, though single readings can be large; an effect the other way counts as inactive or inconclusive.

The nature of experiment [1]: qHTS assay for small molecule agonists of the p53 signaling pathway (AID 651631; calls by dose curve; also: nearly all actives have a fitted effect of over 15% in size; also: potency is read from the fitted curve at half-maximal effect). Put shortly: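 HCT-116 cells carrying a stable p53 response element–beta-lactamase reporter were plated, rested 5 h at 37 °C, then exposed to compound in DMSO for 16 h at 37 °C; reporter activity was read as FRET substrate fluorescence after 2 h at room temperature.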
Background: Quantitative high-throughput screening tests each substance at several concentrations.

The nature of experiment [2]: qHTS assay for small molecules that induce genotoxicity in human embryonic kidney cells expressing luciferase-tagged ATAD5 (AID 651632). Also: nearly all actives have a fitted effect of over 15% in size. In a few lines:
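ATAD5-luc HEK293T, 2,000 cells/well; cpd or DMSO pin-transferred; 16 hr, 37C/5% CO2; Amplite 30 min RT; luminescence.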

A short description of experiment [3]: qHTS assay for small molecule agonists of the p53 signaling pathway - cell viability (AID 651633; calls by dose curve; also: nearly all actives have a fitted effect of over 30% in size). Put shortly: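 Viability counter-read: CellTiter-Glo luminescence (30 min, room temperature) in the same p53RE-bla plates. These plates had been exposed to compounds for 16 h at 37 C.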
Experiment [4] is described as follows: qHTS assay for small molecules that induce genotoxicity in human embryonic kidney cells expressing luciferase-tagged ATAD5 - cell viability (AID 651634; calls by dose curve; also: nearly all actives have a fitted effect of over 25% in size). Put shortly: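 Fluorescence from CellTiter-Fluor, reporting protease activity within live cells, served as the viability read-out. HEK293T cells carrying luciferase-tagged ATAD5 had been treated with compound for 15.5 hr at 37C.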

Experiment [5] can be described thus: qHTS assay for small molecule disruptors of the mitochondrial membrane potential - cell viability (AID 720634; calls by dose curve;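 also: human HepG2 liver cancer cells; nearly all actives have a fitted effect of over 20% in size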). In a few lines: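 Cells: HepG2, 2,000/well, attached overnight. Compound 1 hr, 37 C/5% CO2. +m-MPI dye, +CellTiter-Glo 30 min RT. Readout: luminescence (ATP).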
Experiment [6] is described as follows: qHTS assay to test for compound auto fluorescence at 590 nm (red) in HepG2 cells (AID 720674). Put shortly: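 We screened compounds on adherent HepG2 cells, incubating them for an hour at 37 C in 5% CO2 before reading emission at 590 nm under 540 nm excitation; values reflect equivalence to Rose Bengal sodium fluorescence.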
Experiment [7] in a line: qHTS assay to test for compound auto fluorescence at 535 nm (green) in HepG2 cells (AID 720675).
Experiment [8] can be described thus: qHTS assay to test for compound auto fluorescence at 460 nm (blue) in HEK293 cells (AID 720678). In a few lines: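 Cells were seeded and left to adhere for 4-5 hr at 37C. Compounds were then pin-transferred. After an overnight incubation at 37C under 5% CO2, intrinsic fluorescence at 405/460 nm was measured and referenced to triamterene.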
Experiment [9] is described as follows: qHTS assay to test for compound auto fluorescence at 590 nm (red) in HEK293 cells (AID 720679). In a few lines: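 Each well held 2,000 HEK293 cells in medium containing 10% dialyzed FBS. Following 4-5 hr attachment at 37C, 23 nL test compound or DMSO was added; plates sat overnight, and red fluorescence (540/590nm) was recorded.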
A short description of experiment [10]: qHTS assay to test for compound auto fluorescence at 535 nm (green) in HEK293 cells (AID 720680).
Experiment [11] is described as follows: qHTS assay to test for compound auto fluorescence at 460 nm (blue) in HEK293 cell free culture (AID 720681). Put shortly: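 Blue fluorescence (Ex 405/Em 460 nm, triamterene-equivalent) was read immediately after pin transfer of compound or DMSO into medium (DMEM, 10% FBS) without cells.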
Experiment [12] in a line: qHTS assay to test for compound auto fluorescence at 535 nm (green) in HEK293 cell free culture (AID 720682). In a few lines: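 Read-out: 485/535 nm fluorescence intensity, calibrated against fluorescein. Medium only (DMEM + 10% FBS, no cells); test compound or DMSO vehicle added by pintool before plate reading.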
Experiment [13] in a line: qHTS assay to test for compound auto fluorescence at 590 nm (red) in HEK293 cell free culture (AID 720683). Put shortly:
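Red-channel autofluorescence of compounds in culture medium (DMEM, 10% FBS), no cells, measured at 540/590 nm. Rose Bengal sodium is the reference fluorophore for equivalence.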

Experiment [14] in a line: qHTS assay to test for compound auto fluorescence at 590 nm (red) in HepG2 cell free culture (AID 720684). In a few lines: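 Plate contents were MEM with 10% FBS plus test compound or DMSO, no cells. Fluorescence was recorded with 540 nm excitation and 590 nm emission.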
The nature of experiment [15]: qHTS assay to test for compound auto fluorescence at 535 nm (green) in HepG2 cell free culture (AID 720686).
Experiment [16] can be described thus: qHTS assay to test for compound auto fluorescence at 460 nm (blue) in HepG2 cells (AID 720687). Put shortly: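 Blue-channel autofluorescence (Ex/Em 405/460 nm, triamterene-equivalent) was measured after 1 hr compound exposure at 37 C, 5% CO2. Cells were HepG2, plated overnight at 37 C in MEM plus 10% FBS.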
A short description of experiment [17]: qHTS assay to test for compound auto fluorescence at 460 nm (blue) in HepG2 cell free culture (AID 720685). In a few lines: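 Compound (23 nL) or DMSO pinned into cell-free MEM with 10% FBS; blue fluorescence read at 405/460 nm excitation/emission, expressed as auto-fluorescence equivalency to triamterene.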
The target in experiment [18] is Glucocorticoid receptor (Homo sapiens) (UniProt P04150). Briefly: qHTS assay to identify small molecule agonists of the glucocorticoid receptor (GR) signaling pathway (AID 720691; active = well fitted activation curve with a large enough effect in the signal ratio in the repeat runs, not every such curve was filed as active; the % refers to the signal ratio). As to conditions: GR-bla HeLa, beta-lactamase reporter ratio, 18 h; activation: at 62.4 µM (top of the series) unless noted. Put shortly: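 Fluorescence intensity from LiveBLAzer B/G FRET substrate (2 h, room temperature) reports beta-lactamase expression driven by the glucocorticoid response element in GR-bla HeLa cells after 18 h compound exposure at 37 C.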

For experiment [19] the target is unchanged. Briefly: qHTS assay to identify small molecule antagonists of the glucocorticoid receptor (GR) signaling pathway (AID 720692; active = well fitted inhibition curve with a large enough effect in the signal ratio in the repeat runs, not every such curve was filed as active; the % refers to the signal ratio). In a few lines: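 HeLa GR-bla cells; cmpd + dex 5 nM final, 18 h 37 C; LiveBLAzer B/G FRET substrate 2 h RT; fluorescence intensity read. Antagonist mode, qHTS.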
Experiment [20] can be described thus: qHTS assay for small molecule disruptors of the mitochondrial membrane potential (AID 720635). In a few lines: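 Mitochondrial membrane potential tracked with Mito-MPS dye, red aggregates (ex 540/em 590 nm) against green monomers (ex 490/em 535 nm). Compound treatment 1 hr at 37C, dye 30 min in HepG2.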
% is scaled to controls: 0 for no effect and ±100 for the full control effect.

Glucocorticoid receptor (Homo sapiens), sequence (P04150 whole entry, looked up): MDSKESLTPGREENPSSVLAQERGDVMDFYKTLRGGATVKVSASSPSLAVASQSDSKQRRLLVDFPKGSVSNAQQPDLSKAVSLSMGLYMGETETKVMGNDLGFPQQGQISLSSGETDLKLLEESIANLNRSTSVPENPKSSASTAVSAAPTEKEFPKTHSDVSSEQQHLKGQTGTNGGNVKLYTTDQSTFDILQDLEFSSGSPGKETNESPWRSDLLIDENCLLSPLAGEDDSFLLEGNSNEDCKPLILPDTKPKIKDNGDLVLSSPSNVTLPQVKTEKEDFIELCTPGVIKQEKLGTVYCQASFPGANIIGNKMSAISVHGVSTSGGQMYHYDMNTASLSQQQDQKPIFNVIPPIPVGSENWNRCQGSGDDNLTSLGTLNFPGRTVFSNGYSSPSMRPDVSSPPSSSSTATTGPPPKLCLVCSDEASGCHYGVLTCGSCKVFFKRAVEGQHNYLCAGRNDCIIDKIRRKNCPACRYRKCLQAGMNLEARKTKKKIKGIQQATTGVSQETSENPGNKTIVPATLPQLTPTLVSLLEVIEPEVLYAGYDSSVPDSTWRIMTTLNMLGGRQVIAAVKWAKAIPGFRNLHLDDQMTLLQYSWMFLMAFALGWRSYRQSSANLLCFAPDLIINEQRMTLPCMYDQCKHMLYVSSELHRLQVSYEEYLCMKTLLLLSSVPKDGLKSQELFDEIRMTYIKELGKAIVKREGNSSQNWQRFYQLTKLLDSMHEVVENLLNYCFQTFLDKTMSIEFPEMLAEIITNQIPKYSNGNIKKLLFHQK

For `CCCCC1=NC2(CCCC2)C(=O)N1Cc1ccc(-c2ccccc2-c2nn[nH]n2)cc1`, the Potency result in experiment [1], in experiment [2], in [3], in [4], in experiment [5] and in [6] was “inactive” throughout. Besides, the Potency result in [7], in experiment [9], in experiment [13], in experiment [14] and in experiment [15] was “inactive” in each case. In addition, the outcome in experiment [8], in [10], in [11], in [12] and in experiment [16] was inactive.

For the compound `CC(=O)c1ccc2c(c1)N(CCCN1CCC(CCO)CC1)c1ccccc1S2`, the Potency entry in experiment [1], in experiment [2], in experiment [3], in experiment [4], in experiment [5] and in [18] was “inactive” each time. For the same compound, in experiment [6], the fluorescence, relative to Rose Bengal was -0.311% [at 18.6 µM]. The values for the fluorescence, % of fluorescein control in [7] and in experiment [15] were 0.043% [at 18.6 µM] and 0.041% [at 18.6 µM], respectively. Moreover, the fluorescence, % of triamterene in experiment [8] is -0.0315% [at 18.6 µM]. Also, the fluorescence, % of fluorescein in experiment [10] was -0.0765% [at 18.6 µM]. The fluorescence, % of fluorescent control in experiment [11] is -0.0632% [at 18.6 µM]; in experiment [13], -0.134% [at 18.6 µM]; in [17] it was -0.0052% [at 18.6 µM]; in [16] it was -0.011% [at 18.6 µM]. Besides, in experiment [12], the activity change is -0.164% [at 18.6 µM]. For the same compound, in experiment [14], the fluorescence, % of Rose Bengal is 0.583% [at 18.6 µM].

Consider `O=C(O)c1ccccc1Cl`, for which the Potency entry in experiment [1], in [2], in experiment [3], in experiment [4], in [5] and in [6] was “inactive” throughout. The Potency entry in experiment [7], in [9], in [13], in [14] and in experiment [15] was “inactive” throughout. In addition, the compound was classed as inactive in [8], in experiment [10], in experiment [11], in [12], in experiment [17] and in [16].

Turning to `c1ccc(CNCCNCc2ccccc2)cc1`, the Potency entry in experiment [1], in [2], in [3], in experiment [4], in experiment [5] and in experiment [6] was “inactive” in each case. In addition, the Potency entry in experiment [7], in [9], in experiment [14], in [15] and in experiment [18] was “inactive” in each case. The call in [8], in [10], in experiment [11], in experiment [12] and in experiment [16] was inactive.

`CCOCC(O)COc1ccc(NC(=O)CC[S+](C)C)cc1` (stereo not drawn): the Potency result in [1], in experiment [2], in experiment [3], in [4], in [5] and in experiment [6] was “inactive” in each case. Besides, the Potency result in experiment [7], in [9], in experiment [13], in experiment [14], in [15] and in [18] was “inactive” each time. For the same compound, in experiment [19], the Potency result was “inactive”. Besides, the compound was classed as inactive in experiment [8], in experiment [10], in [11], in [12], in [17] and in experiment [16].

As for `CN1CCN(C(c2ccccc2)c2ccccc2)CC1`, the Potency entry in [1], in experiment [2], in experiment [3], in experiment [4], in [5] and in [18] was “inactive” in each case. For the same compound, the fluorescence, relative to Rose Bengal in experiment [6] was 0.313% [at 18.6 µM]. Moreover, the figures for the fluorescence, % of fluorescein control in [7] and in [15] were -0.189% [at 18.6 µM] and 0.0024% [at 18.6 µM], respectively. For the same compound, the fluorescence, % of triamterene in experiment [8] is -0.0167% [at 18.6 µM]. Besides, in experiment [10], the fluorescence, % of fluorescein was 0.0022% [at 18.6 µM]. Further, the fluorescence, % of fluorescent control was -0.0336% [at 18.6 µM] in experiment [11], 0.0321% [at 18.6 µM] in [13], -0.0233% [at 18.6 µM] in experiment [17] and 0.0094% [at 18.6 µM] in [16]. Moreover, the activity change in experiment [12] is 0.0291% [at 18.6 µM]. The fluorescence, % of Rose Bengal in [14] is -0.0854% [at 18.6 µM].

Take `N=c1ccn2c(n1)O[C@H]1[C@H](O)[C@@H](CO)O[C@H]12`: the Potency in [1] is 1.5 µM (active) and 1.72 µM (active). The Potency result in experiment [2], in experiment [3], in experiment [4], in experiment [5], in experiment [20] and in [7] was “inactive” each time. Besides, the Potency entry in experiment [14], in [15] and in experiment [18] was “inactive” in each case. Moreover, the result in [8], in [10], in experiment [11], in experiment [12], in experiment [17] and in experiment [16] was inactive.
